{"source": "PubChem BioAssay (Tox21)", "note": "Inconclusive results are not listed. Unmarked numbers belong to inactive results. The source made the active and inactive calls. Calls come from the whole dose curve; as a rule, active = well fitted cell-killing curve with a large enough effect in the repeat runs; inconclusive = weak or mixed curves, or effect the other way; inactive = flat fitted curve, though single readings scatter. % is set by controls: 0 for no effect and ±100 for the full control effect; potency is the fitted concentration of half-maximal effect.", "data": [{"assay": "cAMP Responsive Elements (CRE) small molecule agonists, cell-based qHTS assay: qHTS cell viability counter screen (AID 2060914); note: nearly all actives have a fitted effect of over 50% in size", "settings": "CRE-bla HEK293T viability, CellTiter-Glo luminescence, 5 h; series mostly up to 92.4 µM; activity change, negative = cytotoxicity: at the top concentration", "summary_of_the_method": "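Cytotoxicity counter screen multiplexed with the CRE-bla reporter assay in HEK 293T cells: 3 h compound exposure at 37 °C, followed by CellTiter-Glo luminescence measured in the same wells.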", "values": [{"smiles": "NS(=O)(=O)c1cc2c(cc1Cl)NC(CSCc1ccccc1)=NS2(=O)=O", "activity change, negative = cytotoxicity": "12.7% [at 42.5 µM]"}, {"smiles": "COc1cc(C(=O)NC2CCN(C)CC2)ccc1Nc1ncc2c(n1)N(C1CCCC1)CC(F)(F)C(=O)N2C", "activity change, negative = cytotoxicity": "-6.3%"}, {"smiles": "Sc1nc2ccccc2s1", "activity change, negative = cytotoxicity": "-0.922%"}, {"smiles": "CC(CCC(=O)O)(c1ccc(O)cc1)c1ccc(O)cc1", "Potency": "inactive"}, {"smiles": "O=S(=O)(O)c1cc(O)c(O)c(S(=O)(=O)O)c1", "activity change, negative = cytotoxicity": "5.62%"}, {"smiles": "CCN(CC)CCOCCOC(=O)C1(c2ccccc2)CCCC1", "activity change, negative = cytotoxicity": "-0.982% [at 42.5 µM]"}, {"smiles": "CCOC(=O)COc1ccc2c(c1)CC(NCC(O)c1cccc(Cl)c1)CC2", "note": "(stereo not given)", "activity change, negative = cytotoxicity": "0.534%"}, {"smiles": "CCCCCCCCC(=O)OCC", "activity change, negative = cytotoxicity": "9.9%"}, {"smiles": "CC(=O)c1ccc2c(c1)Cc1ccccc1-2", "activity change, negative = cytotoxicity": "-7.62%"}, {"smiles": "O=C(O)CCNC(=O)c1ccccc1", "activity change, negative = cytotoxicity": "11.5% [at 42.5 µM]"}, {"smiles": "CCCCOC(=O)CC(CC(=O)OCCCC)(OC(C)=O)C(=O)OCCCC", "Potency": "inactive"}, {"smiles": "C=C1CC[C@H](O)C/C1=C\\C=C1/CCC[C@]2(C)[C@@H]([C@H](C)CCCC(C)C)CC[C@@H]12", "activity change, negative = cytotoxicity": "0.614%"}, {"smiles": "Cn1ccc2cc3c(cc21)CCN3C(=O)Nc1cccnc1", "activity change, negative = cytotoxicity": "3% [at 18.9 µM]"}, {"smiles": "CCc1cc(Cc2cc(CC)c(N)c(CC)c2)cc(CC)c1N", "activity change, negative = cytotoxicity": "-5.47%"}, {"smiles": "C/C(=N\\O)[C@@H](C)NCC(C)(C)CN[C@H](C)/C(C)=N/O", "activity change, negative = cytotoxicity": "-1.23% [at 42.5 µM]"}, {"smiles": "CCCC(CCC)C(=O)O", "Potency": "inactive"}, {"smiles": "O=C1CC2(CCCC2)CC(=O)N1CCNCC1COc2ccccc2O1", "note": "(stereo not given)", "activity change, negative = cytotoxicity": "8.76% [at 42.5 µM]"}, {"smiles": "CC(C)CC(O)CC(C)C", "activity change, negative = cytotoxicity": "-2.87%"}, {"smiles": "CCCCCCC(C)(C)C(=O)O", "activity change, negative = cytotoxicity": "7.83%"}, {"smiles": "CC(COc1ccccc1)NC(C)C(O)c1ccc(O)cc1", "note": "(stereo not given)", "activity change, negative = cytotoxicity": "-13.6% [at 42.5 µM]"}, {"smiles": "CC/C=C\\CCCCCO", "activity change, negative = cytotoxicity": "-0.0168%"}, {"smiles": "O=C(O)c1cc(C(=O)O)cc(S(=O)(=O)O)c1", "activity change, negative = cytotoxicity": "0.841%"}, {"smiles": "CN=C(NC#N)Nc1ccc(C2=NNC(=O)CC2C)cc1", "note": "(stereo not given)", "activity change, negative = cytotoxicity": "-2.74% [at 42.5 µM]"}, {"smiles": "CC(=O)O[C@H](CC(=O)[O-])C[N+](C)(C)C", "activity change, negative = cytotoxicity": "1.28%"}, {"smiles": "C=C(C#N)C(=O)OCC", "Potency": "inactive"}, {"smiles": "Cc1cccc(N(C)C(=S)Oc2ccc3c(c2)CCC3)c1", "activity change, negative = cytotoxicity": "-15.9% [at 42.5 µM]"}, {"smiles": "COC(OC)C(C)c1ccccc1", "note": "(stereo not given)", "activity change, negative = cytotoxicity": "0.804%"}, {"smiles": "O=C(O)Cc1ccc(CCNS(=O)(=O)c2ccc(Cl)cc2)cc1", "activity change, negative = cytotoxicity": "-28.7% [at 42.5 µM]"}, {"smiles": "Cc1cc(C)c(C=O)c(C)c1", "activity change, negative = cytotoxicity": "-0.791%"}, {"smiles": "NC(=O)CC[C@@H]1NC(=O)[C@H](Cc2ccccc2)NC(=O)[C@H](Cc2ccc(O)cc2)NC(=O)CCSSC[C@@H](C(=O)N2CCC[C@H]2C(=O)N[C@@H](CCCN=C(N)N)C(=O)NCC(N)=O)NC(=O)[C@H](CC(N)=O)NC1=O", "activity change, negative = cytotoxicity": "-2.97% [at 42.5 µM]"}, {"smiles": "CCCCCCCCS", "activity change, negative = cytotoxicity": "14.9%"}, {"smiles": "CC(C)=CC(=O)O", "activity change, negative = cytotoxicity": "6.84%"}, {"smiles": "CC(C)(C)CC(C)(C)c1ccc(O)c(Cc2ccc(Cl)cc2Cl)c1", "Potency": "13.3 µM (active)"}, {"smiles": "O=C(O)[C@@H]1CSCN1", "activity change, negative = cytotoxicity": "6.89% [at 42.5 µM]"}, {"smiles": "O=CC=C(c1ccccc1)c1ccccc1", "activity change, negative = cytotoxicity": "4.21%"}, {"smiles": "CCCCCCCCCCCCN(CCO)CCO", "Potency": "60.9 µM (active)"}, {"smiles": "N#CCc1ccc(Cl)cc1Cl", "activity change, negative = cytotoxicity": "4.98%"}, {"smiles": "C=CC(=O)CC", "activity change, negative = cytotoxicity": "21.3%"}, {"smiles": "Cc1nc(C2CCCCC2)c(-c2ccc(S(N)(=O)=O)c(F)c2)o1", "activity change, negative = cytotoxicity": "-0.0302% [at 42.5 µM]"}, {"smiles": "O=Cc1ccc(CO)o1", "Potency": "inactive"}]}]}
